Assay outcomes deposited in PubChem BioAssay by National Center for Advancing Translational Sciences (NCATS).
POLH inh – blocks human DNA polymerase eta activity. Q9Y253. recombinant Pol eta, fluorescent DNA replication assay. Potency, µM (series often up to 114 µM), inactives show top-dose activity change, negative = inhibition, usual class: inhibitors. hit rate 1.2% among 390,000; note: potency is the fitted concentration of half-maximal effect; % is set by controls: 0 for no effect and ±100 for the full control effect
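Pol eta at 10 nM preincubated with compounds 15 min at room temperature; reaction started with fluorescent substrate (50 nM final) and read kinetically at 0 and 10 min.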
POLB inh – inhibitors of human DNA polymerase beta. P06746. hit rate 1.3% among 340,000. Potency, µM (titrated, usually from 114 µM), for inactives: top-dose activity change, negative = inhibition, actives largely listed as inhibitors. Pol beta primer extension/strand displacement, fluorescence kinetic; note: potency is the fitted concentration of half-maximal effect; % is set by controls: 0 for no effect and ±100 for the full control effect
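Kinetic readout of DNA synthesis with strand displacement by Pol beta. Compound and 10 nM enzyme sit 15 min at room temperature; 50 nM substrate starts the reaction, read immediately and at 10 min.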
POLK inh – inhibitors of human DNA polymerase kappa | hit rate 0.53% among 400,000 | AID 588579 | Q9UBT6 | Potency, µM (top dose mostly 107 µM), without a hit: at the highest dose activity, negative = inhibition, usual class: inhibitors | purified Pol kappa, fluorescent DNA synthesis assay, 10 min; note: potency is the fitted concentration of half-maximal effect; % is set by controls: 0 for no effect and ±100 for the full control effect
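Inhibition of 10 nM Pol kappa is measured by a fluorescent read-out at 0 and 10 min following addition of 50 nM substrate (final), with a 15-min room-temperature compound preincubation.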
POLI inh – DNA polymerase iota (human) inhibition | Pol iota fluorescent replication assay, 10 min | Potency, µM (series often up to 115 µM), inactives show top-dose activity, negative = inhibition, hits mostly inhibitors | hit rate 1% among 390,000 | AID 588590; note: potency is the fitted concentration of half-maximal effect
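Pol iota at 10 nM preincubated 15 min with compounds at room temperature; reaction started with fluorescent substrate, 50 nM final. Fluorescence read kinetically at 0 and 10 min; buffer-only wells as negative control.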
WRN helicase inh – blocks human WRN helicase. Q14191. WRN helicase unwinding, fluorescent forked duplex, kinetic. Potency, µM (titrated, usually from 114 µM), without a hit: at the top dose activity change, negative = inhibition, actives largely listed as inhibitors. hit rate 0.46% among 360,000. AID 651768; note: potency is the fitted concentration of half-maximal effect; % is set by controls: 0 for no effect and ±100 for the full control effect; nearly all actives have a fitted effect of over 55% in size
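Primary qHTS, 1536-well format. 20 nM WRN + compound, 15 min RT; start with 100 nM forked fluorophore/quencher duplex, 2 mM ATP (final); kinetic read ex 525/em 598 nm.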
PI5P4K alpha inh – inhibitors of human PI5P4K alpha; P48426; PI5P4Kalpha enzyme, ADP-Glo luminescence, 60 min; active compounds read low; max response, %; hit rate 1.2% among 330,000; AID 652105; active = max response of -50% or lower; inconclusive = between -30% and -50%; inactive = -30% or higher; note: value at the top dose of about 77 µM; % is set by controls: 0 for no effect and ±100 for the full control effect
Target sequence (P48426 whole entry, looked up): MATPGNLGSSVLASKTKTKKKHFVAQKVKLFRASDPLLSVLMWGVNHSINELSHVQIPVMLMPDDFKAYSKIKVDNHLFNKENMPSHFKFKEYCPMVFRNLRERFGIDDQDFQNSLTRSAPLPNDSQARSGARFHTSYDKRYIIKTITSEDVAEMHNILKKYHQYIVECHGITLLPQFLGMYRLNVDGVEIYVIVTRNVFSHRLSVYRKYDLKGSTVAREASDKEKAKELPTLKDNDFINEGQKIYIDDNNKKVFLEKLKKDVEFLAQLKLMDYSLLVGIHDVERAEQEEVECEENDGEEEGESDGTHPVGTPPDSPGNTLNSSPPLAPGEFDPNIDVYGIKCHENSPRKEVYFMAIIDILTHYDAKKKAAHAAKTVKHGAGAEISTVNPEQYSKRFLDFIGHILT
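Quantitative HTS of the MLSMR library against PI5P4Kalpha with substrate. ATP added last at 5 microM final; room temperature, 60 minutes. Remaining ATP depleted, ADP converted and read as luminescence.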
An asterisk follows results filed as active; [ ] = another dose, or the depositor's remark. An excerpt weighted towards active compounds, which were near 2.8% of everything screened. Unless noted, calls come from the whole dose curve; as a rule, active = well fitted curve in the direction sought with a large enough effect; inconclusive = small, poorly fitted or top-dose-only effect, or another doubt; inactive = no such curve, though single readings can be large; an effect the other way counts as inactive or inconclusive.

For CC1=C(C(=O)OCc2ccccc2)C(c2ccc(Br)cc2)NC(=O)N1CCCC(=O)O (stereo not drawn) the results were POLH inh -12%, POLB inh 25%, POLK inh 3%, POLI inh inconclusive, WRN helicase inh 0% and PI5P4K alpha inh -80*.
Screening COc1ccc(C2CC(=O)N3CN(C4CCCCC4)CSC3=C2C#N)c(OC)c1 (stereo not drawn) returned POLH inh -21%, POLB inh 1%, POLK inh -3% and POLI inh 7.9µM*.
COCCN1C(=O)C(=O)/C(=C(/O)c2ccc(S(=O)(=O)N3CCOCC3)cc2)C1c1cccc(OC)c1 (stereo not drawn) was read as POLH inh 2%, POLB inh 55%, POLK inh -4%, POLI inh -3%, WRN helicase inh -11% and PI5P4K alpha inh -4.
c1ccc(CC[n+]2ccncc2)cc1 was read as POLK inh -9% and POLI inh 7%.
For O=C(C(=NNc1ccccc1)C(=S)Nc1ccccc1)c1ccccc1 the results were WRN helicase inh -3% and PI5P4K alpha inh 1.
For COCCCNC(=O)c1ccc2c3c(onc13)-c1ccccc1C2=O the results were POLH inh 45µM*, POLB inh 6%, POLK inh -13%, POLI inh inconclusive, WRN helicase inh 22µM* and PI5P4K alpha inh -7.
`CCOC(=O)c1cc2c(=O)n3ccccc3nc2n(Cc2ccco2)c1=NC(=O)c1ccc(C)c(C)c1` gave POLH inh -13%, POLB inh -20%, POLK inh -23% and POLI inh inconclusive.
`CC(=O)N1CCOc2cc(S(=O)(=O)Nc3c(C)cccc3C(C)C)c(Cl)cc21` gave POLH inh -13%, POLB inh -36%, POLK inh -27% and POLI inh 79µM*.
Screening CC(Oc1ccc(F)cc1)C(=O)Nc1cccc(-c2nn[nH]n2)c1 (stereo not drawn) returned POLH inh 45µM*, POLB inh -1%, POLK inh -23%, POLI inh 45µM*, WRN helicase inh 0% and PI5P4K alpha inh -23.
Screening Cc1n[nH]c(C)c1Sc1ccccc1N=Cc1cc(Cl)cc([N+](=O)[O-])c1O returned POLH inh -12%, POLB inh inconclusive, POLK inh inconclusive, POLI inh 25µM*, WRN helicase inh 50µM* and PI5P4K alpha inh inconclusive.
Screening Cc1ccc2c(c1)C1CN(C)CCC1N2Sc1ccccc1[N+](=O)[O-] (stereo not drawn) returned POLH inh -19%, POLB inh -20%, POLK inh -11%, POLI inh 20%, WRN helicase inh -6% and PI5P4K alpha inh -3.
For CCN1/C(=C/c2ccc3cc(C)cc(C)c3[n+]2CC)Sc2cc(C)ccc21 the results were POLH inh 79µM*, POLB inh 50µM*, POLK inh -24%, POLI inh -26%, WRN helicase inh 18µM* and PI5P4K alpha inh inconclusive.
For O=C(NCCc1ccccc1)c1c(O)c2cccc3c2n(c1=O)CC3 the results were POLH inh 22%, POLB inh 1%, POLK inh -5%, POLI inh -1%, WRN helicase inh -9% and PI5P4K alpha inh 3.
For Cc1ccc(CSc2nnc(-c3ccc(NC(=O)CCc4ccccc4)cc3)n2C)cc1 the results were POLK inh -12% and POLI inh 14%.
`CC(C)C[C@H](NC(=O)C1CC(=O)N(c2ccc3c(c2)OCO3)C1)C(=O)NC1CCCC1` (stereo partly drawn) gave POLH inh 89µM*, POLB inh 14%, POLK inh 11%, POLI inh 16%, WRN helicase inh -9%[11.6 µM] and PI5P4K alpha inh 5.
Cn1c(Cl)nc2ccccc21 was read as POLH inh 2%, POLB inh -1%, POLK inh -19%, POLI inh 10%, WRN helicase inh -5% and PI5P4K alpha inh -2.
`O=C(Cn1c(=O)oc2cc(S(=O)(=O)NCc3ccccc3)ccc21)NCc1ccc(F)cc1` gave POLH inh -17%, POLB inh 56µM*, POLK inh 1% and POLI inh 22%.
